Measured values as given in PubChem BioAssay (NCI).
Values joined by “and” are separate entries in the source; they are usually repeats but may differ in a detail not shown here. Equal values may be shown once. About 79,000 compounds went through this panel and 15% of them were active in at least one assay; those are over-represented in the sample as a whole. A number with no mark means an inactive call. Active and inactive are the calls of the source. Cut-off read from the data, not from the text of the source: active = growth inhibition above about 70%; inactive = the rest.

Experiment: NCI Yeast Anticancer Drug Screen. Data for the rad50 strain (AID 155);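 note: 0% = growth of vehicle-only cultures of the same strain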
Settings: S. cerevisiae rad50 strain growth inhibition; at 50.0 µM; hits give high values
How it was run: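 Cells are treated with compound, grown, and their growth is then scored against vehicle-only cultures of the same repair-deficient yeast strain.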

| Structure (SMILES) | growth inhibition |
| --- | --- |
| O=C(c1ccccc1)C1C(C(=O)c2ccccc2)N1Cc1ccccc1 (stereo not given) | 5% and 21.4% |
| c1ccc2c(c1)ccc1[s+]cccc12 | 69.4% |
| CC(C)N(C(=O)SCC(Cl)=C(Cl)Cl)C(C)C | -2.95% |
| CC(C)(Cl)[N+](=O)[O-] | -3.35% |
| CC(C)NC(C)C(C)c1ccccc1 (stereo not given) | 5.95% |
| [Pd].[Pd].[S-]CC[S-].[S-]CC[S-].c1ccc([PH+](c2ccccc2)c2ccccc2)cc1.c1ccc([PH+](c2ccccc2)c2ccccc2)cc1 | -4.9% |
| N.N.O=P([O-])([O-])CN(CP(=O)([O-])[O-])CP(=O)([O-])[O-].[Pt+2] | -4.25% |
| CC1(CCl)COP(=O)(NN)OC1 (stereo not given) | 3.95% |
| O=[P+](O)c1ccccc1 | -5% and -7.35% |
| O=P1(N(CCCl)CCCl)Oc2c(Cl)cc(Cl)c(Cl)c2Cc2c(Cl)c(Cl)cc(Cl)c2O1 | -15.1% |
| CN(C)P(=O)(N(C)C)N(C)CO | 6.35% |
| O=C(O)c1cc(Cc2ccc(O)c(C(=O)O)c2)ccc1O | -24.2% and -8.25% |
| Cc1cccc(NC(=O)C(=O)C2C(=O)NC(=O)NC2=O)c1C | 0.7% |
| C=C1C(=O)OC2CC3(C)OC3CC/C(C)=C/C(OC(C)=O)C12 (stereo not given) | 27.1% |
| CCn1/c(=N\N=O)sc2ccccc21 | -4.1% |
| COC(=O)c1cccc(S(=O)(=O)F)c1 | -9.85% |
| CO[C@H]1Nc2c(ccc(C)c2O)C(=O)N2C=C(/C=C/C(N)=O)C[C@@H]12 | 89.2% (active) |
| COC(=O)c1ccccc1NP(=O)(O)Oc1ccccc1 (tested in a mixture with another compound) | 9.7% |
| CC1([N+](=O)[O-])COP(=O)(NCC2CCCO2)OC1 (stereo not given) | 4.8% |
| CCCCCCC(=O)O[C@H]1CC[C@H]2[C@@H]3CCC4C/C(=N/NC(=O)c5cccc6c(=O)c7ccccc7[nH]c56)C=C(C)[C@]4(C)[C@H]3CC[C@]12C (stereo not given in full) | 3.1% |

| Structure (SMILES) | growth inhibition |
| --- | --- |
| CC(C)C(NC(=O)CCl)C(=O)O (stereo not given) | -9.2% |
| Clc1ccc([As](c2ccc(Cl)cc2)c2ccc(Cl)cc2)cc1 | 77.5% (active) |
| CC(C)(C)C(=O)CC(=O)C(C)(C)C.[Cl][Sb]1([Cl])[c]2ccccc2Cc2cccc[c]21 | -1.05% |
| NCC1OC(OC2C(CO)OC(OC3C(O)C(N)CC(N)C3OC3OC(CN)C(O)C(O)C3N)C2O)C(N)C(O)C1O (stereo not given) | 6.1% |
| O=NN(CCF)C(=O)NCCO | 1.9% |
| O=C(Oc1ccc(S(=O)(=O)F)cc1Cl)c1ccc([N+](=O)[O-])cc1 | 92.5% (active) |
| CC(=O)c1ccccc1O | 10.8% and 2.05% |
| O=c1oc2cc(O)ccc2c(O)c1C(c1ccccn1)c1c(O)c2ccc(O)cc2oc1=O | 12.6% |
| CN1C2CCCC1CC(=O)C2 | -10.3% |
| O=C(O)C(F)(F)C(F)(Cl)C(F)(F)C(F)(Cl)C(F)(F)C(F)(Cl)C(F)(F)Cl (stereo not given) (tested in a mixture with another compound) | 8.45% and 43.4% |
| CC(=O)CC1(OC(=O)C2C(C=C(C)C)C2(C)C)C(=O)Nc2ccccc21 (stereo not given) | 40.5% |
| Cc1ccc(O)c(CN2CCN(Cc3cc(C)ccc3O)CC2)c1 | 3.1% |
| CC(=O)C(C(C)=O)C(C)=O.CC(=O)C(C(C)=O)C(C)=O.CC(=O)C(C(C)=O)C(C)=O.[Cr] | 25.2% |
| COc1ccc(/C=C\[N+](=O)[O-])cc1OCc1ccccc1 | 7.2% |
| [Cl][Pd]([Cl])([Cl])[Cl].[NH-]CC[NH-].[NH-]CC[NH-].[Pd+2] | 28.7% |
| Oc1cc(Br)c(O)c(Br)c1 | 10.3% |
| N.N.N.N.[Co+3].[O-][Cl+3]([O-])([O-])[O-].[OH3+].[OH3+] | -25.4% |
| CC(=O)C1(c2ccccc2)CCNCC1 | -1% |
| COc1ccc(CC2C3=C(CCCC3)CCN2C)cc1 (stereo not given) | 45.2% |
| O=C(NCCNC(=O)Nc1ccccc1S(=O)(=O)F)Nc1ccccc1S(=O)(=O)F | -17% |
